The campaign covered roughly 4,100 compounds. About 1,600 (39%) were called active. Not shown: some 25% with an inconclusive outcome. Calls come from the whole dose curve; as a rule, active = well fitted inhibition curve with a large enough effect; inconclusive = small, poorly fitted or top-dose-only effect; inactive = no such curve, though single readings can be large or run the other way. Some of the results follow.
experiment: qHTS Validation assay for Inhibitors of Plasmodium falciparum Dd2 growth in vitro; note: nearly all actives have a fitted effect of over 70% in size; conditions: P. falciparum Dd2 in RBCs, SYBR Green growth, 72 h; series mostly up to 28.7 µM; activity change, negative = inhibition: at the top concentration
In short: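 P. falciparum Dd2-infected red blood cells (2.5% hematocrit, 0.3% parasitemia) grown 72 h at 37 °C under 5% O2 with compounds in a titration, 29 uM to 0.5 nM final. Growth read as SYBR Green-1 fluorescence after ~16 h lysis; artesunate 300 nM as positive control.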
% is set by controls: 0 for no effect and ±100 for the full control effect; potency is the fitted concentration of half-maximal effect.

Activity change, negative = inhibition, inactive:
CCCc1noc(-c2ccn3c(CNC(=O)c4cccc(N(C)C)c4)nnc3c2)n1 -28.6%
COCC(=O)NC[C@H]1CCN(Cc2ccc(Cl)cc2)C[C@H]1N(C)C 13.5%
O=C(NC(=S)Nc1ccc2c(c1)OCCO2)c1ccccc1F 35%
CCn1ncc(N2CCC(NC(=O)COc3ccc(F)cc3)CC2)cc1=O -8.45%
COc1ccc(C(=O)NCc2nnc3c(-c4nc(C5CC5)no4)cccn23)c(C)c1 -12.6%
CS(=O)(=O)N(C1CC1)C1CCOC2(CCN(C(=O)C3(c4ccccc4)CC3)CC2)C1 (stereo unspecified) 0.781%
COC[C@@H]1CN(Cc2cc(OC)cc(OC)c2)C[C@H]1C(=O)N(C)C 12.8%
COc1ccc(OC)c(C2CCN(c3ncncn3)C2)c1 (stereo unspecified) 20.9%
Cc1noc(-c2cccn3c(CNC(=O)c4cccc(N(C)C)c4)nnc23)n1 -9.65%
CCc1cccc(NC(=O)C2CCN(C(=O)c3nnn4c3COC(c3ccc(C)cc3)C4)CC2)c1 (stereo unspecified) -9.76%
CC(OC(=O)c1ccc(OCC2CCCO2)cc1)C(=O)N(C)Cc1ccccc1 (stereo unspecified) -9.4%
CCC(=O)N1CCc2cc(S(=O)(=O)NCCC(=O)Nc3ccc(OC)c(Cl)c3)ccc21 50.2%
c1cc(Nc2ncnc3sc4c(c23)CCC4)ccn1 -8.48%
Cc1ccc(-c2cc3c(=O)n(CCNC(=O)c4cccnc4)ccn3n2)c(C)c1 -19.2%
Cc1ccoc1C(=O)Nc1ccc(CC(=O)O)cc1 32.1%
O=C(CCn1c(=O)c2cccn2c2cccnc21)NCc1cccc(Br)c1 -0.311%
Cc1ccsc1C(=O)NCc1nnc2ccc(-c3ccc(Cl)cc3)nn12 7.85%
CC(C)N(C)Cc1nnnn1CC(=O)N1CCC(O)(c2cccnc2)CC1 51.6%
CCCOc1cccc(C2c3c(oc4ccc(F)cc4c3=O)C(=O)N2Cc2ccc3c(c2)OCO3)c1 (stereo unspecified) 2.36%
CN1C(=O)[C@H]2CN(Cc3ccc(C#N)cc3)C[C@H]2C1=O 14.4%
CCc1ccc(CNC(=O)c2ccc(-c3nc(CSc4ccc(C)cc4)c(C)o3)cc2)cc1 30.9%
COc1ccccc1CC(=O)NCCn1ccn2nc(-c3ccc(C)c(C)c3)cc2c1=O -25.6%
COC(=O)c1ccc2c(=O)n(CCCCCC(=O)NCCc3ccccc3)c(=O)[nH]c2c1 3.51%
Cc1cccc(CC(=O)N2CCCC(n3cc(-c4nc(-c5ccccc5)no4)nn3)C2)c1 (stereo unspecified) -19.8%
CCCc1nnc([C@H]2CCN(C(=O)c3ccccc3)C2)o1 -19.5% [at 57.5 µM]
CN(C)c1ncc([N+](=O)[O-])cc1C(F)(F)F 19.7%
O=C(Nc1cccnc1)c1ccc(Cl)c(S(=O)(=O)N2CCc3ccccc32)c1 -21.8%
CC(=O)N1C[C@@H]2CCCN3CCC[C@@H]([C@H]23)[C@H]1CCCC(=O)Nc1ccccc1 -1.67%
O=C(COc1ccccc1)N1CCCC(n2cc(-c3nc(C4CC4)no3)nn2)C1 (stereo unspecified) -15.8%

Potency, active:
CC(C)c1ccccc1NC(=O)Cn1cccc1-c1nc(-c2ccc(F)cc2)no1 2.99 µM
O=C(NCCCN1CCCC1)c1ccc2c(c1)N(S(=O)(=O)c1ccccc1F)CC2 9.44 µM
CC1=C[C@@H](CN2CCC(C)CC2)[C@H](C(C)C)C[C@H]1Cc1nnc(-c2cccnc2)o1 15.3 µM
O=[N+]([O-])c1ccc(N2CCN(C(=S)NC3CCCCC3)CC2)cc1 1.88 µM
CCc1c(C)c2ccc(O)c(CN3CCN(c4ccccc4)CC3)c2oc1=O 2.37 µM
CCOC(=O)c1c[nH]c2c(C)cc(C)cc2c1=O 4.22 µM
CC1(C)Cc2ccccc2C2=NNC(=O)C2=N1 3.35 µM
CC(C)c1ccc(-c2noc(SCC(=O)N(C)c3ccc(F)cc3)n2)cc1 0.944 µM
Oc1ccccc1Nc1nc(-c2ccccc2O)nc2ccccc12 0.944 µM
CCn1c2c(c(=N)c3ccccc31)CCC2 6.68 µM
O=C(Nc1ccsc1C(=O)NC1CCCCC1)c1ccc(F)cc1 6.68 µM
CCCc1nnc(C[C@@H]2C[C@@H](C(C)C)[C@H](CN3CCC[C@H]3CO)C=C2C)o1 17.2 µM
Cc1ccc2nc(-c3ccccc3O)c(Nc3ccccc3C)n2c1 2.37 µM
O=C1c2ccccc2C2=Nc3ccccc3SC(c3ccc(Cl)cc3)C12 (stereo unspecified) 2.66 µM
COc1ccc(C2C(C(=O)N3CCCCC3)CC(=O)N2c2ccc(OC)cc2)cc1 (stereo unspecified) 7.5 µM
CC(=O)N1c2c(cc(Br)cc2S(=O)(=O)N2CCN(c3cc(C)ccc3C)CC2)CC1C (stereo unspecified) 11.9 µM
COc1ccccc1NCc1cc(=O)oc2c(C)c(O)ccc12 5.96 µM
COc1ccc(NC(=O)c2nnn3c2CN(Cc2cccc(Cl)c2)C(=O)CC3)c(C)c1 2.17 µM
COc1ccccc1NC(=O)N1CCOc2ccc(CN3CCc4ccccc4C3)cc2C1 2.37 µM
Cc1cc(Nc2cccc(Cl)c2)nc(NCc2ccccc2)n1 8.41 µM
CCCCC(=O)NC(c1cccc([N+](=O)[O-])c1)c1c(OC(C)=O)ccc2ccccc12 (stereo unspecified) 3.76 µM
COc1ccc2nc(C)cc(Nc3ccc(Cl)c(Cl)c3)c2c1 2.66 µM
COC(=O)c1cnn(-c2ccc(C(=O)Nc3ccc(OC(F)(F)F)cc3)cc2)c1N 4.73 µM
COCc1ccc2c(c1)c(OC(C)(C)C(=O)N1CCN(CCO)CC1)nn2Cc1ccccc1 9.44 µM
COc1cc(O)c(C(CCN2CCCC(C)C2)c2cc(OC)c(OC)c(OC)c2)c(OC)c1 (stereo unspecified) 1.88 µM
COc1ccccc1-c1cc(C(=O)N2CCN(S(=O)(=O)c3ccc(C)cc3)CC2)[nH]n1 7.5 µM
Cc1ccc(-c2nc3n(n2)C(c2ccccc2Cl)C=C(c2ccc(Cl)cc2)N3)cc1 (stereo unspecified) 9.44 µM
CC(C)Cn1c(-c2ccco2)nc2c(c(=O)c3ccccc3n2C)c1=O 9.44 µM
COc1ccc(/C=C/C(=O)Nc2ccc3nc4c(c(Nc5ccccc5OC)c3c2)CCCC4)cc1 3.35 µM
COc1ccc(OC)c(NC(=O)c2cc(-c3cc(Cl)ccc3O)n[nH]2)c1 4.73 µM
Cc1ccc(CN2COc3ccc4c(-c5ccccc5)cc(=O)oc4c3C2)cc1 0.842 µM
CC(C)(C)c1ccc(-c2noc(-c3ncn4c3COC(c3ccc(F)cc3)C4)n2)cc1 (stereo unspecified) 15 µM
